According to PubChem BioAssay AID1159580 (chemical genetic matrix, 2015):
Where “and” joins values, the source holds several entries; their conditions need not be identical. Equal entries are not always repeated. Out of some 5,500 compounds screened, about 2,000 (36%) were called active. Another 18% or so got no clear call; they are omitted. No stated cut-off is given here; in the data, active means normalized growth mostly below about 0.91 (no sharp cut-off); inconclusive means no clear call, values can overlap the other calls; inactive means mostly above about 0.92. The list shows a part of the results.

Experiment: chemical genetic growth profiling, strain panel (AID 1159580);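 further: tested at 20 µM; growth read once vehicle control cultures reached saturation at 30 °C; 1 = growth at the plate median or of vehicle wells; lower values mean less growth of the strain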
Settings: S. cerevisiae deletion strains, growth OD

Measured: normalized growth

O=C1c2ccccc2C(=O)c2ccccc21
active: locus YDR195W, strain ref2 1.24 [resistant]
inactive: locus YAL013W, strain DEP1, hits give low values 1 | locus YAL021C, strain ccr4, hits give low values 0.97 | locus YAL026C, strain drs2, hits give low values 0.969 | locus YAL030W, strain snc1, hits give low values 0.995 | locus YBL061C, strain skt5, hits give low values 0.986 | locus YBR009C, strain hhf1, hits give low values 0.96 | locus YBR021W, strain FUR4, hits give low values 1.15 | locus YBR023C, strain chs3, hits give low values 0.982 | locus YBR171W, strain sec66, hits give low values 0.978 | locus YBR229C, strain ROT2, hits give low values 0.999 | locus YBR231C, strain swc5, hits give low values 0.963 | locus YBR279W, strain paf1, hits give low values 0.975 | locus YCL011C, strain gbp2, hits give low values 0.989 | locus YCL016C, strain dcc1, hits give low values 0.957 | locus YCL029C, strain bik1, hits give low values 0.994 | locus YCL069W, strain vba3, hits give low values 0.998 | locus YCR088W, strain abp1, hits give low values 1.01 | locus YDL005C, strain med2, hits give low values 0.999 | locus YDL035C, strain GPR1, hits give low values 0.949 | locus YDL040C, strain nat1, hits give low values 0.988 | locus YDL074C, strain BRE1, hits give low values 0.91 | locus YDL101C, strain DUN1, hits give low values 0.985 | locus YDL134C, strain PPH21, hits give low values 0.995 | locus YDL185W, strain tfp1, hits give low values 0.981 | locus YDL192W, strain arf1, hits give low values 0.99 | locus YDR001C, strain nth1, hits give low values 0.993 | locus YDR069C, strain doa4, hits give low values 0.984 | locus YDR101C, strain arx1, hits give low values 0.989 | locus YDR137W, strain rgp1, hits give low values 0.947 | locus YDR150W, strain NUM1, hits give low values 0.969 | locus YDR159W, strain sac3, hits give low values 1.01 | locus YDR162C, strain NBP2, hits give low values 0.921 | locus YDR297W, strain sur2, hits give low values 0.993 | locus YDR318W, strain mcm21, hits give low values 0.975 | locus YDR334W, strain swr1, hits give low values 0.974 | locus YDR335W, strain msn5, hits give low values 0.966 | locus YDR388W, hits give low values 1 | locus YDR392W, strain spt3, hits give low values 0.842 | locus YDR502C, strain sam2, hits give low values 0.991 | locus YEL003W, strain gim4, hits give low values 0.981 | locus YEL037C, strain rad23, hits give low values 0.982 | locus YEL061C, strain CIN8 (second series), hits give low values 0.991 | locus YEL061C, strain CIN8, hits give low values 1.01 | locus YER015W, strain faa2, hits give low values 0.957 | locus YER016W, strain bim1, hits give low values 0.992 | locus YER110C, hits give low values 0.986 | locus YER111C, strain swi4, hits give low values 1 | locus YER155C, strain BEM2 (second series), hits give low values 0.968 | locus YER155C, strain BEM2, hits give low values 1.02 | locus YER167W, strain BCK2, hits give low values 0.976 | locus YFR010W, strain ubp6, hits give low values 0.982 | locus YGL078C, strain dbp3, hits give low values 0.978 | locus YGL086W, strain mad1, hits give low values 0.967 | locus YGL167C, strain pmr1, hits give low values 0.963 | locus YGL173C, strain kem1, hits give low values 0.997 | locus YGL227W, strain vid30, hits give low values 1 | locus YGL240W, strain doc1, hits give low values 1 | locus YGL248W, strain PDE1, hits give low values 1.01 | locus YGL253W, strain hxk2, hits give low values 0.968 | locus YGR078C, strain PAC10, hits give low values 0.963 | locus YGR135W, strain pre9, hits give low values 0.994 | locus YGR229C, strain SMI1, hits give low values 0.854 | locus YGR252W, strain gcn5, hits give low values 1.01 | locus YHR013C, strain ard1, hits give low values 0.974 | locus YHR027C, strain rpn1, hits give low values 0.965 | locus YHR030C, strain SLT2, hits give low values 1.01 and 1.02 | locus YHR079C, strain IRE1 (second series), hits give low values 0.994 | locus YHR079C, strain IRE1, hits give low values 1.04 | locus YHR094C, strain hxt1, hits give low values 0.98 | locus YHR129C, strain ARP1, hits give low values 1 | locus YHR142W, strain chs7, hits give low values 0.93 | locus YHR200W, strain rpn10, hits give low values 0.988 | locus YIL066C, strain RNR3, hits give low values 0.95 | locus YIL073C, strain SPO22, hits give low values 0.832 | locus YIL125W, strain kgd1, hits give low values 0.989 | locus YIR030C, strain dcg1, hits give low values 0.998 | locus YJL092W, strain hpr5, hits give low values 0.992 | locus YJL095W, strain BCK1 (second series), hits give low values 1 | locus YJL095W, strain BCK1, hits give low values 0.994 and 1.03 | locus YJL115W, strain asf1, hits give low values 0.998 | locus YJL129C, strain trk1, hits give low values 1.07 | locus YJL134W, strain LCB3, hits give low values 0.988 | locus YJL154C, strain vps35, hits give low values 1 | locus YJL164C, strain tpk1, hits give low values 0.975 | locus YJL166W, strain qcr8, hits give low values 1 | locus YJL168C, strain set2, hits give low values 1 | locus YJL187C, strain SWE1 (second series), hits give low values 0.982 | locus YJL187C, strain SWE1, hits give low values 0.989 | locus YJR043C, strain POL32, hits give low values 0.958 | locus YJR066W, strain TOR1, hits give low values 0.982
